High-throughput results deposited in PubChem BioAssay by Broad Institute.
YB-1 expression: YB-1 expression inhibition; actives 0.37% (n = 30,000); delta delta Cp (YB-1 minus CDIP) (test concentration not listed); U2OS, qRT-PCR YB-1 vs CDIP delta delta Cp, 16 h; hits give high values; zero = DMSO, each unit about twofold;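 active means delta delta Cp rounded down to an integer at or above 3, about 3 SD of DMSO wells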;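 further: higher means less YB-1 transcript or more CDIP transcript relative to DMSO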
PD-1 reversal: activators reversing PD-1 mediated T-cell inhibition | activation, % (no concentration beside the values) | AID 2316 | 29,000 tested, under 10 active | primary human CD4 T cells, PD-L1 beads, CellTiter-Glo 96 h; call rule not given here
NOMO-1 viab: STK33 inhibitor candidate reducing NOMO-1 cell viability; NOMO-1 AML viability, CellTiter-Glo luminescence, 72 h; actives 7.5% (n = 37,000); inhibition, % (concentration not given with the values); AID 2330; in the data active means inhibition above about 80%; inconclusive means no clear call, values can overlap the other calls
U2OS ROS induce: cancer cell ROS induction; actives 2% (n = 46,000); ROS induction (% of piperlongumine), % at 10 µM; U2OS ROS induction, H2DCF-DA fluorescence; in the data active means ROS induction above about 79%, passing the limit was not always enough; inconclusive means no clear call, values can overlap the other calls
Of the large screens only hits and unclear results are named; the others gave an inactive call. This is one part of a sample in which hits are shown more often than they occur.

C[C@H](CO)N1C[C@H](C)[C@H](CN(C)Cc2ccc(Cl)c(Cl)c2)Oc2ccc(NS(=O)(=O)c3ccc(Cl)cc3)cc2CC1=O	NOMO-1 viab 102
COc1ccc(OC(=O)c2csc(COc3ccc4nonc4c3)n2)cc1	none (no result: YB-1 expression, PD-1 reversal, NOMO-1 viab)
C[C@H]1CN([C@@H](C)CO)C(=O)Cc2cc(NC(=O)CCN3CCOCC3)ccc2O[C@H]1CN(C)Cc1ccc(Cl)c(Cl)c1	none
C[C@H]1CN([C@@H](C)CO)C(=O)c2cc(NS(C)(=O)=O)ccc2O[C@@H]1CN(C)Cc1ccc(Cl)c(Cl)c1	none
C[C@@H]1CCCCO[C@@H](CN(C)C(=O)Nc2ccc3c(c2)OCO3)[C@@H](C)CN([C@H](C)CO)C(=O)c2cc(NC(=O)NC3CCCCC3)ccc2O1	U2OS ROS induce 121
CCOc1ccc(NC(=O)CNS(=O)(=O)c2ccc3c(c2)C(C)(C)C(=O)N3C)cc1	none (no result: YB-1 expression, PD-1 reversal, NOMO-1 viab)
O=C(Cc1ccccc1)Sc1nc2ccccc2[nH]1	none (no result: YB-1 expression, PD-1 reversal, NOMO-1 viab)
Cc1cc(NC(=O)CCOc2ccc(F)cc2)no1	none (no result: YB-1 expression, PD-1 reversal, NOMO-1 viab)
COc1ccc(NC(=O)CSC2CC(=O)N(c3ccccc3)C2=O)cc1Cl (configuration not stated)	none (no result: YB-1 expression)
C[C@@H]1C[C@@H]2O[C@H]2/C=C/C=C\C(=O)Cc2c(Cl)c(O)cc(O)c2C(=O)O1	NOMO-1 viab 118, U2OS ROS induce 140
O=C(CC1(O)C(=O)Nc2ccc(Cl)cc21)c1ccccn1 (configuration not stated)	none (no result: YB-1 expression)
Cc1ccc(S(=O)(=O)Nc2ccc3c(c2)C(=O)N([C@H](C)CO)C[C@H](C)[C@H](CN(C)C(=O)c2ccncc2)OCCCC[C@@H](C)O3)cc1	U2OS ROS induce 108 (no result: PD-1 reversal)
O=c1oc2cc(O)ccc2cc1-c1nc2ccccc2s1	U2OS ROS induce 149 (no result: YB-1 expression, PD-1 reversal, NOMO-1 viab)
c1ccc(Cn2c(-c3ccccc3)nc3ccccc32)cc1	none (no result: YB-1 expression, PD-1 reversal, NOMO-1 viab)
C[C@H](CO)N1C[C@H](C)[C@H](CN(C)S(=O)(=O)c2ccc(Cl)cc2)Oc2ccc(NC(=O)c3ccncc3)cc2CC1=O	U2OS ROS induce 102.3
CS(=O)(=O)N(CC(=O)Nc1ccc(Br)cc1)c1ccc2c(c1)OCCO2	none (no result: YB-1 expression, PD-1 reversal, U2OS ROS induce)
Cn1c(SCC(=O)Nc2ccc([N+](=O)[O-])cc2)nc2ccccc21	none (no result: YB-1 expression)
N=c1c(S(=O)(=O)c2ccccc2)cc2c(=O)n3ccccc3nc2n1C1CCCC1	U2OS ROS induce 83 (no result: YB-1 expression, PD-1 reversal, NOMO-1 viab)
CCOC(=O)CSc1nc2c(sc3ccccc32)c(=O)n1Cc1ccccc1	none (no result: YB-1 expression, PD-1 reversal, NOMO-1 viab)
C=C1C(=O)O[C@H]2[C@H]1[C@@H](OC(=O)/C(C)=C\C)C(OC(C)=O)/C(C(=O)OC)=C\CC[C@@]1(C)O[C@H]21 (some centres not stated)	NOMO-1 viab 108.5, U2OS ROS induce 97.7
O=C(CCCCCC(=O)Nc1ccccc1O)N/N=C/c1ccc(Br)cc1	none (no result: PD-1 reversal, NOMO-1 viab)
O=c1c(F)cn(CC2CC(c3ccccc3)=NO2)c(=O)n1CC1CC(c2ccccc2)=NO1 (configuration not stated)	none (no result: YB-1 expression, PD-1 reversal, NOMO-1 viab)
CCn1c2ccccc2c2cc(CNCCc3ccc(Cl)cc3)ccc21	NOMO-1 viab 113
CCC(Sc1nc(Nc2ccc(F)cc2)c2ccccc2n1)C(=O)Nc1ccc2c(c1)OCO2 (configuration not stated)	U2OS ROS induce 118 (no result: YB-1 expression, PD-1 reversal, NOMO-1 viab)
Cc1noc(C)c1NC(=O)Nc1ccc2c(c1)C(=O)N([C@@H](C)CO)C[C@@H](C)[C@@H](CN(C)C(=O)Nc1c(C)noc1C)O2	none
C[C@@H]1CN([C@@H](C)CO)C(=O)c2cccc(N(C)C)c2O[C@H]1CN(C)Cc1ccc(Cl)c(Cl)c1	NOMO-1 viab 97.3 (no result: PD-1 reversal)
C[C@H](CO)N1C[C@H](C)[C@H](CN(C)Cc2ccc(C(=O)Nc3ccccc3N)cc2)Oc2ccc(NC(=O)Nc3ccc4c(c3)OCO4)cc2C1=O	none (no result: PD-1 reversal, NOMO-1 viab)
CCOC(=O)c1cnc2c(Cl)c(Cl)ccc2c1N(C)Cc1ccccc1	none (no result: YB-1 expression, PD-1 reversal, NOMO-1 viab)
COc1cc2c(cc1O)C(c1cccs1)N(C)CC2 (configuration not stated)	none (no result: PD-1 reversal, NOMO-1 viab)
C[C@H](CO)N1C[C@H](C)[C@@H](CN(C)Cc2ccccc2)Oc2c(NC(=O)Nc3ccc(F)cc3)cccc2C1=O	NOMO-1 viab 98
CCCC[C@@H](C)/C=C(C)/C=C(\C)C(=O)NC1=C[C@@](O)(/C=C/C=C/C=C/C(=O)NC2C(=O)CCC2=O)[C@@H]2O[C@@H]2C1=O	NOMO-1 viab 141.8
C/C=C(\C)C(=O)O[C@H]1C=C(CO)C(=O)[C@H](OC(C)=O)[C@H]1C(C)C	NOMO-1 viab 122
C[C@H]1CN([C@@H](C)CO)C(=O)c2cc(NC(=O)Cc3cn(C)c4ccccc34)ccc2O[C@@H]1CN(C)Cc1ccncc1	NOMO-1 viab 96 (no result: PD-1 reversal)
COC(=O)c1ccc(NC(=O)CN(C)S(=O)(=O)c2cc(Cl)ccc2Cl)cc1	none (no result: YB-1 expression)
Nc1ccc2nc(NC(=O)C34CC5CC(CC(C5)C3)C4)sc2c1	none (no result: YB-1 expression, PD-1 reversal, NOMO-1 viab)
O=C(NCc1ccco1)c1ccc(Cn2c(=S)[nH]c3ccc(Br)cc3c2=O)cc1	U2OS ROS induce 81.2 (no result: YB-1 expression, PD-1 reversal, NOMO-1 viab)
